Measurements taken from PubChem BioAssay (NCI).
The panel holds about 79,000 compounds, 15% with a hit somewhere; the sample as a whole holds those more often. Unmarked numbers belong to inactive results. Active and inactive are the calls of the source. No stated cut-off is given here; in the data, active means growth inhibition above about 70%; inactive means the rest.

Key:
[1] = NCI Yeast Anticancer Drug Screen. Data for the rad50 strain (AID 155);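 further: 0% = growth of vehicle-only cultures of the same strain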; details: S. cerevisiae rad50 strain growth inhibition; at 50.0 µM; stronger effect = higher value
In short: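 Genetically altered yeast (DNA repair pathway); compound treatment; growth inhibition vs vehicle ctrl.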

[2] = NCI Yeast Anticancer Drug Screen. Data for the mec2-1 strain (AID 157); details: S. cerevisiae mec2-1 strain, at 50.0 µM, stronger effect = higher value
In short: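 mec2-1 yeast strain, carrying an alteration in DNA damage repair or cell cycle control, was exposed to compounds; growth inhibition was measured relative to vehicle-treated controls.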

[3] = NCI Yeast Anticancer Drug Screen. Data for the sgs1 mgt1 strain (AID 161);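 further: 0% = growth of cultures given vehicle only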; details: S. cerevisiae sgs1 mgt1 strain, at 50.0 µM, stronger effect = higher value
In short: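 Yeast cells carrying a defined DNA-repair defect were exposed to test compounds. Growth inhibition was measured relative to vehicle-treated controls.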

[4] = NCI Yeast Anticancer Drug Screen. Data for the cln2 rad14 strain (AID 165);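 further: 0% = growth equal to vehicle treated cultures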; details: S. cerevisiae cln2 rad14 strain, at 50.0 µM, stronger effect = higher value
In short: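 Yeast carrying cln2 and rad14 alterations (cell cycle control and DNA damage repair) were exposed to compounds. Growth inhibition was measured against vehicle-treated controls.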

[5] = NCI Yeast Anticancer Drug Screen. Data for the bub3 strain (AID 167); details: S. cerevisiae bub3 mutant strain, at 50.0 µM, stronger effect = higher value
In short: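 Yeast carrying a defined mutation is treated with each compound, and growth is compared with that of vehicle-exposed cells to give inhibition.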

[6] = NCI Yeast Anticancer Drug Screen. Data for the mlh1 rad18 strain (AID 175); details: S. cerevisiae mlh1 rad18 strain growth inhibition; at 50.0 µM; stronger effect = higher value
In short: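 Growth inhibition of the yeast strain was measured after compound exposure and expressed relative to vehicle-treated controls. The strain carries defined defects in DNA damage repair.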

SMILES	growth inhibition [1]	growth inhibition [2]	growth inhibition [3]	growth inhibition [4]	growth inhibition [5]	growth inhibition [6]
CCC1(CCCCCBr)OCCO1	13.9%	12.6%	19.6%	10.2%	14.8%	7.9%
CN(C)c1nc(N(C)C)c2cnn(C)c2n1	21.7%	3.7%	20.9%	-15.8%	-2.7%	-29.8%
c1ccc(CN2CCc3ncnc(Nc4ccccc4)c3C2)cc1	-13.4%	1.25%	5.5%	-16.8%	4.75%	-5.05%
N#CC1CCCCC(=O)N1 (centres undefined)	3.55%	2.2%	-2.05%	-3.6%	-1.2%	-1.55%
Cc1nc2nn(C)cc2c(=O)n1/N=C/c1ccccc1	-18.8%	-35.5%	-50.1%	-5.9%	-4.15%	-37.4%
COc1ccc(/C=C2\Cc3ccccc3C2=O)cc1OC	-0.05%	-10.2%	-9.85%	8.25%	-25.4%	-1.5%
C[Si](C)(C)Oc1cc(N=NNC2=CC(=O)c3ccccc3C2=O)c(O)c2ccccc12	-0.1%	2.2%	-11.8%	-24%	7.6%	5.15%
COc1ccc(CSc2n[nH]c(=O)[nH]c2=S)cc1	14.8%	-4.45%	-10.4%	-12.1%	4.7%	38.4%
O=C(O)CC(CC(=O)O)c1ccc2c(c1)OCO2	-32.6%	-20.9%	-3.7%	-1.2%	-35.8%	-13.1%
O=C1NS(=O)(=O)c2cc(Cl)ccc21	-34.3%	-22.1%	-23.8%	-18.4%	-1.85%	-12.8%
CC1CC(C)SC(C)S1 (centres undefined)	-30.6%	-7.95%	-10.1%	-87.4%	-2.7%	-14.8%
CC1(C)/C(=C\C(=O)O)C2CCC1C2 (centres undefined)	11.4%	8.3%	7.5%	-10.8%	-9.1%	8.75%
O=C1OC(c2ccccc2)C=C1Nc1ccccc1 (centres undefined)	9.55%	12.4%	-3.05%	-12.1%	17%	9.4%
CC(=O)OC(C)c1cc2c(s1)C(=O)c1sccc1C2=O (centres undefined)	88.6% (active)	91% (active)	88.8% (active)	89% (active)	89.3% (active)	89.5% (active)
COc1cc(C(=O)Oc2c(C#N)sc3c2c(=O)n(-c2ccccc2)c(=S)n3-c2ccccc2)cc(OC)c1OC	22.8%	3.2%	12.1%	10.2%	21.9%	20.5%
CCCCCCCCS(N)(=O)=O	0.8%	-15.2%	-4.1%	-11.4%	-2.55%	-8.95%
CCO[C@H]1OC(=O)[C@@H]2C(c3ccc([N+](=O)[O-])cc3)=NO[C@H]12	-12%	-32.5%	-12.9%	2.7%	4.85%	-29.8%
COc1ccc(C(C)OC)cc1OC (centres undefined)	-15%	-22.2%	15.6%	-16.6%	8.7%	-8.75%
CCCCN(CC)C(=O)C(=O)Cc1nc2ccc(C(=O)c3ccccc3)cc2[nH]c1=O	17.3%	2.45%	-4.2%	17%	4.2%	2.4%
O=C1C(Br)=C(Oc2ccccc2)C(=O)C(Br)=C1Oc1ccccc1	7.85%	11.4%	13.6%	1.05%	10.8%	-8.45%

SMILES	growth inhibition [1]	growth inhibition [2]	growth inhibition [3]	growth inhibition [4]	growth inhibition [5]	growth inhibition [6]
O=C(O)/C=C(\Br)C(=O)O	16.1%	-4.1%	-1%	-11.4%	-5.4%	5.3%
CN(C)c1ccc(/C=C/C(=O)CC(=O)/C=C/c2ccc(N(C)C)cc2)cc1	22.2%	21.3%	-28.2%	-27.4%	-4.3%	0.8%
O=c1ccn(Cc2ccccc2)c(=O)[nH]1	25.6%	-10.3%	4.35%	-29.4%	-3.95%	21.9%
O=C(O)CCCc1ccc2c(c1)oc1ccccc12	-18.6%	-6.3%	1.5%	-18.6%	13.6%	20.9%
NC(=O)Cc1c(F)c(F)c(F)c(F)c1F	9.95%	-20.5%	-0.95%	8.85%	28.8%	5.3%
O=c1[nH]nc(S(=O)(=O)N2CCCC2)c(=O)[nH]1	-10.9%	-9%	-10.7%	-2.85%	-4.15%	-13.2%
Cc1cc(N)ccc1N=Nc1ccc(Sc2ccc(N=Nc3c(S(=O)(=O)O)cc4cc(S(=O)(=O)O)c(N=Nc5ccc([N+](=O)[O-])cc5)c(N)c4c3O)cc2)cc1	-77%	-27.9%	-32.4%	-95.8%	-65.8%	-27.9%
O=c1[nH]n(CCc2ccccc2CCl)c2ccc([N+](=O)[O-])cc12	26%	14.6%	16.4%	9.45%	38.7%	-10.6%
CC(=O)OCC(=O)C1(O)CCC2C3CCC4=CC(=O)CCC4(C)C3(SC#N)CC(=O)C21C (centres undefined)	-8%	19.9%	27.2%	13.2%	11.8%	2.45%
[Cl][Cu][Cl].c1ccc2c(c1)Sc1ccccc1[N+]2=c1ccc2nc3ccccc3sc-2c1	26.1%	45.8%	29.8%	2.7%	29.9%	35%
CCCCCCCCCCOc1ccc(C2=C(c3ccccc3)C(=O)C(c3ccccc3)=C2c2ccccc2)cc1	25.3%	10.4%	17.4%	14.9%	-5.3%	3.6%
Cc1cc(C(N)=O)c(C(N)=O)c(Cl)n1	2.35%	-7.35%	-3.2%	-0.2%	9.05%	-10.7%
CCN(CC)CCC1(C#N)Cc2ccccc2N(CC)c2ccccc21 (centres undefined)	41.8%	5.05%	9.45%	15.6%	7.3%	-19.6%
O=C1CCCCC1C(Nc1ccccc1)c1ccccc1 (centres undefined)	2.95%	-6%	-10.7%	15.8%	-2.6%	17.1%
CC12CCC(=O)C3C1CCCC32	-0.45%	-6.2%	-13.9%	1.2%	-2.15%	-21.6%
CC(C)OC(=O)C(=O)OC(C)C	14.3%	20.1%	-24.3%	0.1%	0.85%	1.85%
NC(CCC(N)C(=O)O)C(=O)O (centres undefined)	-25.4%	-20.6%	-25.2%	-13.5%	-13.1%	-18.1%
CCC(O)C(C)(C)N (centres undefined)	13.4%	-7.8%	2.7%	-6.45%	4.45%	0.4%
O=S1(=O)C=CC(N/N=C\c2ccc3ccccc3n2)=C1	4.8%	-11.1%	-4.45%	-36.8%	9.7%	-7.25%
